GPR151 ag: activators of human GPR151; activation, % at 11.2 µM; Q8TDV0; 650,000 compounds, 1% hits; PathHunter beta-arrestin GPR151 cells, luminescence; in the data active means activation above about 4.9%;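 further: 0% = median of compound wells and 100% = cells with positive control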
Target sequence (Q8TDV0 whole entry, looked up): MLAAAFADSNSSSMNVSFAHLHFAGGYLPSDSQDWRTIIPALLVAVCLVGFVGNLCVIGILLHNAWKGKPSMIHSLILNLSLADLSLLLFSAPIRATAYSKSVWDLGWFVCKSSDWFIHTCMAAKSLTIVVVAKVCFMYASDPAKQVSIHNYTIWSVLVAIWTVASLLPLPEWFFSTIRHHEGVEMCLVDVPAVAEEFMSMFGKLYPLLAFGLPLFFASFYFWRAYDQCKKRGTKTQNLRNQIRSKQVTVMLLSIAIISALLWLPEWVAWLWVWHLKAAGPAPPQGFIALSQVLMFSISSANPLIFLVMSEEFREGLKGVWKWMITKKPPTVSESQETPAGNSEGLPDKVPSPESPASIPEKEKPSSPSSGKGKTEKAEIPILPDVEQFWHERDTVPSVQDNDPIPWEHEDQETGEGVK
FBW7 activator: activators of human E3 ligase FBW7. AlphaScreen FBW7–phospho-cyclin E peptide binding, activator screen. normalized activity (activation), % at 26.1 µM. 650,000 compounds, 0.13% hits. AID 1259310; in the data active means normalized activity above about 1.9%;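 further: purified mutant Fbw7 with reduced substrate affinity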
TEAD-YAP block: TEAD-YAP interaction inhibition. 640,000 compounds, 1.4% hits. inhibition, % at 9.12 µM. AID 1259422. HEK-TIYL cells, TEAD-Gal4/YAP UAS-luciferase luminescence; in the data active means inhibition above about 32%;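 further: 0% = median of test compound wells and 100% = reference inhibitor wells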
MITF primary: blocks human microphthalmia-associated transcription factor. O75030. AlphaScreen MITF homodimerization, bead proximity signal. inhibition, % at 2.6 µM. 650,000 compounds, 0.91% hits; in the data active means inhibition above about 50%;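 further: 0% = vehicle wells with protein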
Starred values were filed as active, the others as inactive. Sampled rows, rich in hits. Any-hit rate of the full collection: about 3.4%.

SMILES	GPR151 ag	FBW7 activator	TEAD-YAP block	MITF primary
Cc1nc2c(C(=O)Nc3ccc(N4CCOCC4)cc3)snc2c(=O)[nH]1	-1	0	33*	-4
O=C(Nc1ccc(Oc2ccccc2)cc1)c1ccc(F)c(S(=O)(=O)N2CCN(C3CCCCC3)CC2)c1	2	0	42*	-2
CC(NC(=O)Cc1ccc(F)cc1)c1ccccc1 (centres undefined)	3	0	-4	-7
CCN1CCN(C(c2cccs2)c2nnnn2Cc2ccccc2)CC1 (centres undefined)	-1	0	-12	-1
CC1(C)CC(=O)C2=C(C1)NC(=S)NC2c1ccccc1 (centres undefined)	-2	0	55*	1
COc1ccc(Cl)cc1C(=O)Nc1ccc(C)cc1[N+](=O)[O-]	0	1	0	10
Cn1c(=O)[nH]c(=O)c2c1nc(NCc1ccccc1)n2Cc1ccccc1	0	0	-2	6
O=C(C[n+]1cccc2ccccc21)c1ccccc1	-3	0	-7	11
CCN1CCN(C(c2cccs2)c2ccc3cccnc3c2O)CC1 (centres undefined)	1	0	88*	18
COc1ccc(C2(CC(=O)N3CC4CCCC3C4)CC(=O)N(C3CCCC3)C2=O)cc1 (centres undefined)	-1	0	-48	-5
Cc1ccc(C(=O)C2CCN(CC(=O)Nc3ccc(Cl)cc3)CC2)cc1	1	0	6	3
CC(c1ccccc1)c1cc(C(=O)N(C)Cc2ccsc2)on1 (centres undefined)	0	0	-37	16
CCCOc1ccc(C2C(C(=O)OC)=CN(CCOC)C=C2C(=O)OC)cc1	3	2.1*	-8	-11
Cc1ccc(Nc2c([N+](=O)[O-])sc3ccccc23)cc1	0	0	48*	30
CN(C)c1ccc(N=Cc2c[nH]c3ccccc23)cc1	-1	-1	68*	11
CCOC(=O)Nc1ccc(I)cc1	1	0	-38	1
CCOc1ccc(NC(=O)CNC(=O)c2nn(-c3ccc(OC)c(OC)c3)c(=O)c3ccccc23)cc1	1	0	6	-1
COc1cc(OC)c(OC)cc1/C=N\NC(=O)c1cc(O)c(O)c(O)c1	1	0	-2	66*
COCCCNC(=O)Nc1nnc(N(C)Cc2ccccc2)s1	1	0	1	-2
NC(=O)c1ccc(-c2ncc(C(=O)NC3CC3)s2)cc1	-2	0	-11	6
CCC(=O)Nc1ccc(-c2cn3ccccc3n2)cc1	-5	0	40*	3
COc1ccc(/C(C)=C2/SC(=S)N(CO)C2=O)cc1	1	0	10	-3
O=C(Nc1cc(-c2cccs2)nn1CCO)C1CCC1	0	0	0	-1
COc1ccc(CN2CCN(C(=O)c3cccc(OC)c3)CC2)cc1	1	0	6	27
CN(CC1COCCO1)C(=O)Cn1nnnc1CN1CCCCCC1 (centres undefined)	0	0	3	12
SMILES	GPR151 ag	FBW7 activator	TEAD-YAP block	MITF primary
CCOc1ccc(C(=O)Nc2c3c(nn2-c2cccc(Cl)c2)CS(=O)(=O)C3)cc1OCC	-1	0	1	3
CCCNC(=O)c1ccc(CN(c2ccccc2)S(C)(=O)=O)cc1	-3	0	-4	-12
CCOC(=O)N1CCN(C(=S)Nc2cc(Cl)ccc2OC)CC1	1	0	1	2
O=c1[nH]c(N2CCOCC2)nc2c1CCN(Cc1ccccc1F)C2	-1	0	-3	-2
COc1ccc(Nc2cc(N3CCCCC3C)c3noc4c3c2C(=O)c2ccccc2-4)cc1 (centres undefined)	-2	-1	25	51*
COc1ccc2cc(Br)ccc2c1CC(=O)Nc1nc(C)cs1	-1	0	38*	4
CCCCC(CC)CNC(=O)c1ccc2c(=O)n(CCOC)c(=O)[nH]c2c1 (centres undefined)	0	0	45*	6
Cc1ccc(C(=O)Nc2ccc3c(c2)OCO3)cc1	-5	0	44*	8
S=c1[nH]c2ccccc2n2c(=S)[nH]nc12	-1	0	-12	20
COc1ccc(CCNc2nc(-c3cccc(N)c3)ncc2C)cc1	0	0	44*	1
O=S(=O)(Nc1ccc(Cl)c2cccnc12)c1ccccc1	-1	0	53*	18
COc1cc2nc(NCc3cccnc3)nc(Nc3cc(OC)c(OC)c(OC)c3)c2cc1OC	1	0	-6	1
CCCNc1nc(-c2ccc(OC)nc2)nc2c1ncn2-c1ccccc1	0	0	33*	7

Assay outcomes from PubChem.
